# A selection: hits, their analogues and other compounds. The true share with any hit is near 2%.
# 697 NFkB inh – inhibitors of the PMA/ionomycin-induced NF-kB reporter in 697 B cells; 697 B-cell NF-kB luciferase reporter, 16 h; hit rate 0.33% among 330,000; inhibition, % at 4 µM; in the data active = inhibition above about 35%
# Calb FLC – C. albicans growth modulation with fluconazole | C. albicans CaCi-2 (fluconazole-resistant clinical isolate) + fluconazole, Alamar Blue growth, 48 h | growth inhibition, % (no concentration beside the values) | hit rate 0.57% among 300,000 | AID 1979;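 active = growth inhibition above about 58% in most replicates, limit read from the data, passing the limit was not always enough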;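 note: all wells also contain fluconazole at 8 µg/ml as a sub-toxic cotreatment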
# Beta apoptosis – blocks beta cell apoptosis. INS-1E cytokine-induced death, ATP luminescence, 48 h; percent of positive-control rescue, neutral wells zero. protection from apoptosis, % (test concentration not listed). hit rate 0.8% among 300,000. AID 435005;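 active = Every replicate reaches about 75%, or at least half do and their mean reaches it too, limit read from the data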;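 note: higher means more ATP so stronger rescue from cytokine killing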
# Shn3 inh set2 – Schnurri-3 reporter inhibition in Clone20 osteoblasts | Clone20 osteoblast Shn3 3'UTR firefly luciferase, 24 h | inhibition, % at 12.5 µM | hit rate 0.52% among 360,000 | AID 588674;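 active = mean inhibition of at least 75% with every replicate also reaching 75%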
# Jurkat NFkB inh – inhibitors of the PMA/ionomycin-induced NF-kB reporter in Jurkat cells; PMA/ionomycin-induced NF-kB luciferase reporter, luminescence; hit rate 0.53% among 330,000; inhibition, % at 4 µM; in the data active = inhibition above about 50%
# Hits are given with their value; 0 = inactive; - = no result shown.
SMILES,697 NFkB inh,Calb FLC,Beta apoptosis,Shn3 inh set2,Jurkat NFkB inh
Oc1cc2c(cc1CN1CCc3ccccc3C1)OCO2,0,0,0,0,0
CC1CCN(C(=O)COC(=O)c2c[nH]c3ccccc23)CC1,0,-,-,0,0
CN(C)CC1CC/C(=C\c2ccc(O)cc2)C1=O (configuration not stated),-,-,-,90,-
Oc1ccc(CN2CCc3ccccc3C2)c2cccnc12,0,0,112,84,0
O=C(Oc1ccc(Cl)c2ccccc12)N1CCCCC1,0,0,0,0,0
c1ccc(CCNc2nc(-c3ccccn3)nc3ccccc23)cc1,0,0,96,-,0
NNC(=S)Nc1cccc(Cl)c1,0,92.1,0,0,0
COc1ccc(OC)c(NC(=O)C(=O)/C=C(\O)c2cc(OC)ccc2OC)c1,0,104,0,0,0
Cc1ccccc1Cn1ccc(=NCc2ccccc2)cc1,0,0,103,-,0
COc1ccccc1-c1cc(C(F)(F)F)nc(S(=O)(=O)CCCC(=O)NCc2ccc(F)cc2)n1,0,0,0,88,0
CSc1ccc(/C=N/NC(=O)c2ccc(C)c(C)c2)cc1,0,0,0,0,0
CCc1ccc(Nc2n[n+](-c3ccccc3)c(-c3c(Cl)cccc3Cl)s2)cc1,0,0,108,92,0
CCC(C)c1ccc(NC(=O)Nc2cccnc2)cc1 (configuration not stated),0,0,0,0,0
COc1ccc(NC(=O)c2c(-c3ccccc3Cl)noc2C)c(OC)c1,0,0,-,0,0
Cc1ccccc1Nc1nc(N)[nH]c(=O)c1N=O,-,-,-,0,-
C/C=C/C(=O)N[C@@H]1c2ccccc2CC[C@@H]1OCc1ccccc1,0,-,-,0,-
COc1ccc(C2SCCN2C(=S)Nc2cccc(C(F)(F)F)c2)cc1 (configuration not stated),0,0,0,0,0
O=C(N[C@H]1C/C=C\C[C@H](CC(=O)N(CCO)Cc2ccccc2)C(=O)N[C@@H](c2ccccc2)COC1=O)OCC1c2ccccc2-c2ccccc21,0,-,-,0,0
Cc1ccc(-c2nc(C(Cl)Cl)c3ccccc3n2)cc1,0,0,93.7,0,0
CCn1c(-c2ccc(N(C)C)cc2)nc2ccccc21,0,0,113,0,0
CC1CCN(C(=O)c2ccc3c(c2)C(=O)c2ccccc2-3)CC1,-,-,-,0,-
Oc1c(C(Nc2nccs2)c2ccc(C(F)(F)F)cc2)ccc2cccnc12 (configuration not stated),-,103,-,0,-
Cc1c(C(=O)O)[nH]c2c1C(=O)CC(c1ccc(C(C)(C)C)cc1)C2 (configuration not stated),0,0,0,0,0
CC(C)(C)c1cnnn1-c1ccc(/C=N/Nc2ccc([N+](=O)[O-])cc2)cc1,0,0,97,0,0
CC(C)N1CCc2c(sc(NC(=O)c3cc4cc([N+](=O)[O-])ccc4s3)c2C(N)=O)C1,0,0,-,0,0
SMILES,697 NFkB inh,Calb FLC,Beta apoptosis,Shn3 inh set2,Jurkat NFkB inh
CC[C@H](C)[C@@H]1NC(=O)[C@@H](CC(C)C)NC(=O)[C@H](C(C)C)NC(=O)[C@H]2CSSC[C@H](NC1=O)C(=O)N2,-,-,-,89,-
CCOC(=O)C1CCN(C(=O)c2c(C)oc3c2C(=O)c2ccccc2C3=O)CC1,0,0,102,0,0
Cc1ccc(-c2csc(N3CCC(C(N)=O)CC3)n2)cc1,0,-,0,0,0
O=Cc1cn(-c2ccccc2)nc1-c1cccc([N+](=O)[O-])c1,-,-,-,0,-
O=C(O)c1cccnc1Nc1cccc(C(F)(F)F)c1,0,-,0,0,0
COc1ccc(OCC(=O)Nc2nc3c(s2)CCCC3)cc1,0,0,-,0,0
Cc1ccc(S(=O)(=O)Nc2ccc(C(OC(=O)c3ccccc3[N+](=O)[O-])(C(F)(F)F)C(F)(F)F)cc2)cc1,0,0,110,0,0
Cc1ccc(NC(=S)NNc2ncc(C(F)(F)F)cc2Cl)cc1,0,0,0,0,0
O=C1C(N2CCOCC2)=C(n2nnc3ccccc32)C(=O)c2ccccc21,0,0,120,0,0
CCCCCSc1nc(O)cc(=O)[nH]1,0,0,-,0,0
Cc1nc2c(=O)n(C)c(=O)n(C)c2nc1Cl,-,0,0,97,-
O=C(C#Cc1ccccc1)c1cccc([N+](=O)[O-])c1,0,0,-,93,0
Cc1ccc(Cc2c(-c3ccccc3)nc3cc(C)c(Br)c(C)n23)cc1,-,-,-,0,-
O=C(NC1CCCCC1)c1c(O)nc2sccn2c1=O,0,0,-,0,0
Cc1ccc([N+](=O)[O-])cc1NC(=O)c1ccoc1C,0,0,0,0,0
COc1ccccc1NC(=O)C(C)OC(=O)C1CCC(C(C)(C)C)CC1 (configuration not stated),0,0,0,0,0
COc1cc([N+](=O)[O-])cc(/C=N/NC(=O)c2ccc(C)nc2)c1O,0,0,0,0,0
Cc1c(N=Cc2cccs2)c(=O)n(-c2ccccc2)n1C,0,0,0,0,0
CC(NC(=O)Cn1ncc(Cl)c(Cl)c1=O)C12CC3CC(CC(C3)C1)C2 (configuration not stated),-,0,0,98,-
Cc1ccc(N=Cc2sc(O)c3ccccc23)c(C)c1,0,0,0,0,0
Cn1cc(CNCc2ccc(OC(F)(F)F)cc2)c(-c2ccc3c(c2)OCCO3)n1,0,0,142,-,0
CCc1ccc2c(Cl)c(C(=O)N/N=C/c3c[nH]c4ccccc34)sc2c1,0,0,-,0,0
COc1ccc(C(C)=O)cc1CSc1ccc(S(=O)(=O)N2CCCCC2)cn1,0,-,0,0,0
CSc1ncccc1C(=O)OCC(=O)NC(C)CCc1ccccc1 (configuration not stated),0,-,0,0,0
Cc1sc2ncnc(NCC3COc4ccccc4O3)c2c1C (configuration not stated),-,0,130,0,-
SMILES,697 NFkB inh,Calb FLC,Beta apoptosis,Shn3 inh set2,Jurkat NFkB inh
COc1ccc([C@H]2CC(=O)C=C(c3ccc4c(c3)OCO4)C2)cc1OC,0,-,0,86,0
O=C1CCc2cc(S(=O)(=O)Nc3ccccc3F)cc3c2N1CCC3,0,0,0,0,0
O=C1NC(=O)/C(=C/c2cccc3ccccc23)S1,0,107,-,0,0
COc1ccccc1-c1cc(C(F)(F)F)nc(S(=O)(=O)CCCC(=O)Nc2cccnc2Cl)n1,-,-,-,91,-
CCCCC[C@H]1CN(Cc2ccc(OC)cc2)C(=O)[C@@H]1CC(=O)NCc1ccccc1,0,0,0,88.6,0
OCCN1CCN(Cc2cc(Cl)c3cccnc3c2O)CC1,0,103,0,0,0
O=C(N=Nc1c(O)n(Cc2ccccc2)c2ccccc12)c1cc2ccccc2cc1O,-,0,84,0,-
C[n+]1ccc(/C=C/c2c[nH]c3ccc(F)cc23)cc1,0,0,0,0,0
Cc1cccc(N2CC(O)(c3cccs3)[N+]3=C2CCCC3)c1C (configuration not stated),0,0,0,90,0
CCCCCCc1ccc(N2C[C@H](Cc3ccccc3)[C@@H](CC(=O)Nc3ccccc3)C2=O)cc1,0,0,103.9,0,0
Cc1cc(N)c2cc(NC(=O)/C=C/c3ccccc3Cl)ccc2n1,0,0,109,-,0

# Assay outcomes deposited in PubChem BioAssay by several laboratories.
